Laboratory results reported in ChEMBL document CHEMBL1961873, “Compounds: GSK PKIS; Assays: Nanosyn kinase panel” (2012).

What was measured:
[1] = biological target: Tyrosine-protein kinase CSK (Homo sapiens) (UniProt P41240); details: at 1 µM;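 further: each value is an averaged inhibition reading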
[2] = biological target: T1, Discoidin domain-containing receptor 2 (Homo sapiens) (UniProt Q16832); details: at 0.1 µM
T1 sequence (whole entry): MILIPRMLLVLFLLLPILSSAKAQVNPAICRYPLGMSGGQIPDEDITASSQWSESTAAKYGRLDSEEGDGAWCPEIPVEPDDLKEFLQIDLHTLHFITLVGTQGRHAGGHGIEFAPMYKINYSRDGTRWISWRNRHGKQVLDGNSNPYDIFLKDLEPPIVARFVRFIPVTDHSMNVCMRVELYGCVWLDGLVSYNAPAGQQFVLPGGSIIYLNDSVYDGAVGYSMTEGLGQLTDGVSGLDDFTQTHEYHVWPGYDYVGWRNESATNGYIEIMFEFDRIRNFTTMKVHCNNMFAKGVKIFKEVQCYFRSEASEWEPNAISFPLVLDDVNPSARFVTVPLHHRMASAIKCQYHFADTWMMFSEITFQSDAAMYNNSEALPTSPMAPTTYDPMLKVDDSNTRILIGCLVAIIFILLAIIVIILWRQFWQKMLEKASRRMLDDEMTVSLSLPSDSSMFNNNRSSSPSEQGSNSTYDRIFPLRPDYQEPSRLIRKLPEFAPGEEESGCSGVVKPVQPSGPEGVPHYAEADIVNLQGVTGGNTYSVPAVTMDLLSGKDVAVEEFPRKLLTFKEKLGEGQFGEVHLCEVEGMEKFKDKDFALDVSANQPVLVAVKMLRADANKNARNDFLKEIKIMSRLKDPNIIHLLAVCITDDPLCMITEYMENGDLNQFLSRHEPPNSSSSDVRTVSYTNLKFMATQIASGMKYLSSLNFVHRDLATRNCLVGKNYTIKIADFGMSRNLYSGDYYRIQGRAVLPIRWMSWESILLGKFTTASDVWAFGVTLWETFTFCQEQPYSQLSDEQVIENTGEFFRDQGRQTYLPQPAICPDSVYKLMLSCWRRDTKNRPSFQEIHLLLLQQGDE

[3] = biological target: T1, Discoidin domain-containing receptor 2 (Homo sapiens); details: at 1 µM
[4] = biological target: Epidermal growth factor receptor (Homo sapiens) (UniProt P00533); details: at 0.1 µM
[5] = biological target: Epidermal growth factor receptor (Homo sapiens) (UniProt P00533); details: at 1 µM
[6] = test system: Epidermal growth factor receptor (Homo sapiens), P00533 [L858R]; details: at 0.1 µM
[7] = test system: Epidermal growth factor receptor (Homo sapiens), P00533 [L858R]; details: at 1 µM
[8] = test system: Epidermal growth factor receptor (Homo sapiens), P00533 [L861Q]; details: at 0.1 µM
[9] = test system: Epidermal growth factor receptor (Homo sapiens), P00533 [L861Q]; details: at 1 µM
[10] = test system: Epidermal growth factor receptor (Homo sapiens), P00533 [T790M]; details: at 0.1 µM
Chain of Epidermal growth factor receptor (Homo sapiens), P00533 [T790M] (P00533 whole entry T790M): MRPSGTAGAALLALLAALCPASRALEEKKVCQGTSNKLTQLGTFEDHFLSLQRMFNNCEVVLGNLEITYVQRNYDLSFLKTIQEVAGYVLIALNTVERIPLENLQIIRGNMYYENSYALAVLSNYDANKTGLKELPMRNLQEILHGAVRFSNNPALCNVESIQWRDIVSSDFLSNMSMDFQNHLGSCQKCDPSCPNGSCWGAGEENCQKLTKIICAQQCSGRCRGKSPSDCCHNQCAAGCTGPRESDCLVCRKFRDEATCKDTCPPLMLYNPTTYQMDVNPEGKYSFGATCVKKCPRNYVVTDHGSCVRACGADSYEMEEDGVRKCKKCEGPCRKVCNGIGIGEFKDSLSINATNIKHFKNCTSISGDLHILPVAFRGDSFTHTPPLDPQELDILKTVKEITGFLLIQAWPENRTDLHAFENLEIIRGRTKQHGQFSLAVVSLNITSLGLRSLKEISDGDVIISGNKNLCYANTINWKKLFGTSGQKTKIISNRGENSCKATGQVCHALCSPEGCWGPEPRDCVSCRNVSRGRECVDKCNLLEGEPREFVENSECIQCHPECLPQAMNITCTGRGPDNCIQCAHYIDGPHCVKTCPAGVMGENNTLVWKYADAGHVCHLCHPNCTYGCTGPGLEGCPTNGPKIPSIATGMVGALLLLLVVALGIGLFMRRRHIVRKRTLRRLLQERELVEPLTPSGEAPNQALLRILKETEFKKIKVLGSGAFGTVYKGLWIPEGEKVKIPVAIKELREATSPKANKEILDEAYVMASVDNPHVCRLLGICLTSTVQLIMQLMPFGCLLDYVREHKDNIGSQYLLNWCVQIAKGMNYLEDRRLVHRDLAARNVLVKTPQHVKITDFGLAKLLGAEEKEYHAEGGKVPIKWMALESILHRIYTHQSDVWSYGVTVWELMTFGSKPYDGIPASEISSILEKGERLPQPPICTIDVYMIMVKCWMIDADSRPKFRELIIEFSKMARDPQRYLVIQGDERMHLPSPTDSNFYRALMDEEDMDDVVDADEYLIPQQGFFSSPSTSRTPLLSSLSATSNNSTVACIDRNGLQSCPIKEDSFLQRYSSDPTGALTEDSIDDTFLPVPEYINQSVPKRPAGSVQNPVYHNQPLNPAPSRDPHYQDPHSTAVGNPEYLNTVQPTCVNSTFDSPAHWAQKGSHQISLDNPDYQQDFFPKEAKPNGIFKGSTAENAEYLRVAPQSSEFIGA

Chain of Epidermal growth factor receptor (Homo sapiens) (P00533 whole entry): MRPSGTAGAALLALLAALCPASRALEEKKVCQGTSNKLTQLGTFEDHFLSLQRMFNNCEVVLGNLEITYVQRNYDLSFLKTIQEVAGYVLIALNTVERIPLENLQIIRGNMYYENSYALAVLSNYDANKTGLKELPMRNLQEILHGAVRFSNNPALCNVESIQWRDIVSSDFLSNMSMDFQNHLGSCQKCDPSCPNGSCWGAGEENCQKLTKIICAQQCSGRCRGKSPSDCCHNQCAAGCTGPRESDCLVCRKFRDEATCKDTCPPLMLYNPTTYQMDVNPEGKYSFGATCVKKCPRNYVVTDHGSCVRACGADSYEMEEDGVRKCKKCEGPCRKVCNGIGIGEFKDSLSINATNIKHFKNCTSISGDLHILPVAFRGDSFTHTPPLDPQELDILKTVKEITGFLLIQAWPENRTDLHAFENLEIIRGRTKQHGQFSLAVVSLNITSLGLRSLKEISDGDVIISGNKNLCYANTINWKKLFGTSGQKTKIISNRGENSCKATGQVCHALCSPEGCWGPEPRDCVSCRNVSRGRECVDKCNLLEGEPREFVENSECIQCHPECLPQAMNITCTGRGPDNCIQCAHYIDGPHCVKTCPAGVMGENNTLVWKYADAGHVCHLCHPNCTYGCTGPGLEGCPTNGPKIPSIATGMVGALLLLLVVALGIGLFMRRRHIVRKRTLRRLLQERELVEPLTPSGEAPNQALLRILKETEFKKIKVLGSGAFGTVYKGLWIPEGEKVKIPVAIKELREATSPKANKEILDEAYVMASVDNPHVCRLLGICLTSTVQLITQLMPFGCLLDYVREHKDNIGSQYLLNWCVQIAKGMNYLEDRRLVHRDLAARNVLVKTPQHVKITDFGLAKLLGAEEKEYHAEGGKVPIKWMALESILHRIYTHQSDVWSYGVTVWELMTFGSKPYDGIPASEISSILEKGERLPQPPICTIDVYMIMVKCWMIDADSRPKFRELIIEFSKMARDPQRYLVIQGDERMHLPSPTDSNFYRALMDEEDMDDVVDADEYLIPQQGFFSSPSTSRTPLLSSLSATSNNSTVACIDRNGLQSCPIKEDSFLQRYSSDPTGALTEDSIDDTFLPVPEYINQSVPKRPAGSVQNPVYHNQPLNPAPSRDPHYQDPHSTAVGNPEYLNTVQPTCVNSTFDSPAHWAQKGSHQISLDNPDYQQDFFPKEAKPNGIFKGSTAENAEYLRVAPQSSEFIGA
Chain of Tyrosine-protein kinase CSK (Homo sapiens) (P41240 2-450 limits assumed): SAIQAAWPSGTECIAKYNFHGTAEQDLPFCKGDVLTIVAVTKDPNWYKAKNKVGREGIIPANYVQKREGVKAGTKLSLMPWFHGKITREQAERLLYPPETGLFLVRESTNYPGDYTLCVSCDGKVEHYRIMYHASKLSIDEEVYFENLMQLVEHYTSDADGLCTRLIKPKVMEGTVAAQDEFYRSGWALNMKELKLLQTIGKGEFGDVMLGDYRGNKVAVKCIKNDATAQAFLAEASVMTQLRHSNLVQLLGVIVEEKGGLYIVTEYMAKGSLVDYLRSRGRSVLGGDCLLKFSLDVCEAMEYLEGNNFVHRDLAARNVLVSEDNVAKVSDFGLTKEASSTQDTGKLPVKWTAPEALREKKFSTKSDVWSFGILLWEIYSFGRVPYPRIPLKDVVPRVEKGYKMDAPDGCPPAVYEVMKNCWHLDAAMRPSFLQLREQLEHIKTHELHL
Chain of Epidermal growth factor receptor (Homo sapiens), P00533 [L858R] (P00533 whole entry L858R): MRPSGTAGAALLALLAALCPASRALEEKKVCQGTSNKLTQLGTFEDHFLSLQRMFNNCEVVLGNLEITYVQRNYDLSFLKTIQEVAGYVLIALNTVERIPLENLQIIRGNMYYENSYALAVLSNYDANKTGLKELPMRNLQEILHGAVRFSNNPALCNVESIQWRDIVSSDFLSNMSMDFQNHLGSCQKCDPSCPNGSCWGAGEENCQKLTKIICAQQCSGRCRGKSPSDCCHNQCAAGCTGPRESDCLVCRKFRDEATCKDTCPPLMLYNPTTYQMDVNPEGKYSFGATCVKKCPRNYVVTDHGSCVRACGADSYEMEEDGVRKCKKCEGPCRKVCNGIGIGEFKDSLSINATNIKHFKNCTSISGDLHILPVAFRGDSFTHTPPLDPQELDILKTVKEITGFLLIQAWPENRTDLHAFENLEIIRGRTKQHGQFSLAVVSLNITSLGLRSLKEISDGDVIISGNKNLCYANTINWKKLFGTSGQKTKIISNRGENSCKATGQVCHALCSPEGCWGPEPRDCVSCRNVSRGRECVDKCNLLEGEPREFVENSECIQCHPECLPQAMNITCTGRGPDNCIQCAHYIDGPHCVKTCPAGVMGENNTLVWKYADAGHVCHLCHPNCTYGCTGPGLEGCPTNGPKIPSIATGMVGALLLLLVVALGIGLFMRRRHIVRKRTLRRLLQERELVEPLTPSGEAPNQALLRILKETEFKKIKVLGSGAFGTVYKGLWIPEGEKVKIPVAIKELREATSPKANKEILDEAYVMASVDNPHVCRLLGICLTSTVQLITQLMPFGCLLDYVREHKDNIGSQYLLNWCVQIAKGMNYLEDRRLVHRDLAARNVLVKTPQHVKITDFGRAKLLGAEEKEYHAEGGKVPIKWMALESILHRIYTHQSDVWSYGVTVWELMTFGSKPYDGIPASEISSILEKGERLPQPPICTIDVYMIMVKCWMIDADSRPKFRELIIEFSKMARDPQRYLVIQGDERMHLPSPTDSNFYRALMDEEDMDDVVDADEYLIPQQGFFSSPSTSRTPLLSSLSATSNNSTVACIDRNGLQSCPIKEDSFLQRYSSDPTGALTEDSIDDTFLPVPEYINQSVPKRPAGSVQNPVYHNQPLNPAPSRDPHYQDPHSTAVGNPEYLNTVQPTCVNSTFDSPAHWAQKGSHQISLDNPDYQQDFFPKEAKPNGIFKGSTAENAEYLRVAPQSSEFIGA

SMILES | inhibition [1] | inhibition [2] | inhibition [3] | inhibition [4] | inhibition [5] | inhibition [6] | inhibition [7] | inhibition [8] | inhibition [9] | inhibition [10]
c1ccc(Nc2ncc(-c3ccccc3)o2)cc1 | 3.75% | 2.39% | 7.24% | 4.96% | 10.5% | 4.87% | 2.77% | 2.75% | 4.14% | 2.39%
NC(=O)c1sc(-n2cnc3ccccc32)cc1OCc1ccccc1Br | 2.18% | 1.76% | 1.6% | 1.88% | 0.93% | -0.06% | 5% | 1.71% | 2.89% | 1.26%
Cc1ccc(NC(=O)CC2CC2)cc1-c1ccc(C(=O)NCC2CC2)cc1 | 5.95% | 2.18% | 5.56% | 0.19% | 2.75% | 3.95% | 4.15% | 1.88% | 4.52% | 2.03%
CN(C)CCCn1c(-c2nonc2N)nc2cnccc21 | 1.67% | 1.29% | 1.57% | 9.72% | 10.6% | 3.98% | 0.96% | 3.25% | 1.62% | 2.09%
FC(F)(F)c1ccc(-c2nn3ncccc3c2-c2ccnc(Nc3ccc4c(c3)OCCO4)n2)cc1 | 6.46% | 8.59% | 24.9% | 6.78% | 19.2% | 5.78% | 40.1% | 4.86% | 27.6% | 0.49%
NS(=O)(=O)c1ccc(Nc2cc(-c3cccc(O)c3)n[nH]2)cc1 | 5.32% | 2.49% | 3.91% | 0.67% | 1.98% | 5.34% | 5.18% | 3.68% | 1.85% | 2.46%
CCCN1CCCC(c2ccc(Nc3nc(Nc4cc(F)ccc4C(N)=O)c4cc[nH]c4n3)c(OC)c2)C1 (centres undefined) | 4.58% | 2.62% | 4.82% | 7.23% | 38% | 9.57% | 37.5% | 7.28% | 28.4% | 32%
CS(=O)(=O)Nc1cccc(-c2ccc3c(NC(=O)C4CC4)n[nH]c3c2)c1 | -2.39% | 0.9% | 0.99% | 0.81% | 0.31% | -0.89% | -1.93% | 1.44% | -2.52% | -1.89%
N#Cc1cccc(Nc2nccc(-c3cnn4ncccc34)n2)c1 | 13.4% | 2.63% | 7.43% | 1.1% | 6.11% | 4.18% | 18.2% | 4.53% | 7.78% | 2.36%
NC(=O)c1cccc(Nc2nccc(Nc3cccc(F)c3)n2)c1 | 9.32% | -1.54% | 6.93% | 1.6% | 10.6% | 0.01% | 31.4% | 0.09% | 10.1% | -0.56%
COC(=O)c1cncc(/C=C/c2c(C)cc(O)cc2C)c1 | 24.8% | 1.69% | 10.3% | 0.29% | 3.19% | 2.6% | 11.5% | 3.47% | 7.07% | 2.64%
OCc1ccc(-c2nc(-c3ccccn3)c(-c3ccc4c(c3)OCO4)[nH]2)cc1 | 3.94% | 2.68% | 4.73% | 3.69% | 6.33% | 3.45% | 1.89% | 3.49% | -0.4% | 2.68%
COc1cccc(-n2ncc3c(N/N=C/c4ccc(S(C)(=O)=O)cc4)ncnc32)c1 | 18.2% | 1.49% | 7.83% | 6.5% | 22.6% | 29.7% | 57.8% | 8.34% | 20.6% | 0.29%
CS(=O)(=O)CCNCc1nc(-c2ccc3ncnc(Nc4ccc(OCc5cccc(C(F)(F)F)c5)cc4)c3c2)cs1 | 2.7% | 5.44% | 5.59% | 14.6% | 64% | 8.86% | 43.9% | 11.5% | 34.8% | -1.75%
COc1cc(/C=N/Nc2ncnc3c2cnn3C(C)C)ccc1O | -1.57% | -0.03% | -1.45% | 6.39% | 9.9% | 3.23% | 12.2% | 2.56% | 3.26% | 0.17%
COc1cccc(-n2nc(C)c3c(N/N=C(\C)c4ccncc4)ncnc32)c1 | 0.42% | 0.8% | 0.38% | 1.03% | 2.43% | -0.3% | 1.45% | -0.04% | 0.7% | -1.78%
COc1cc2ncn(-c3cc(OCc4ccccc4S(C)(=O)=O)c(C#N)s3)c2cc1OC | 4.26% | 2.02% | 8.19% | 3.74% | 11.8% | 9.37% | 45.8% | 3.09% | 8.31% | 3.02%
COc1cc(Nc2nccc(-c3cnn4ncccc34)n2)cc(OC)c1 | 12.1% | 1.4% | 8.7% | 1.68% | 5.94% | 2.1% | 16.7% | 0.35% | 3.09% | 0.47%
Cc1ccc2c(-c3ccnc(Nc4ccc5c(c4)OCCO5)n3)c(-c3ccc(C(F)(F)F)cc3)nn2n1 | 0.48% | -0.19% | 6.25% | -0.94% | 3.45% | 0.63% | 5.71% | -1.17% | 5.26% | -0.63%
COc1ccc2ncnc(Nc3ccc(OCc4ccccc4)cc3)c2c1 | 8.35% | 1.31% | 2.34% | 62.7% | 76.2% | 12.1% | 46.3% | 23.9% | 39% | -0.31%
Cc1cc(Cl)cc2c1NC(=O)C2=NNc1ccc(S(N)(=O)=O)cc1 | 3.65% | 5.11% | 4.88% | 0.92% | 1.34% | 0.35% | 4.79% | 1.56% | 4.09% | 1.21%
ON=C1CCc2cc(-c3nc(C4CCNCC4)[nH]c3-c3ccncc3)ccc21 | -6.96% | -0.82% | -2.38% | 0.23% | 2.59% | -0.65% | -1.1% | 0.26% | -2.11% | -0.91%
CN(c1ccc(NC(=O)Nc2ccc(OC(F)(F)F)cc2)cc1)c1ccnc(Nc2cccc(S(N)(=O)=O)c2)n1 | 29.4% | 53.2% | 88.6% | -0.6% | 3.21% | 1.4% | 3.36% | 1.14% | 5.92% | 1.81%
CCn1c(-c2nonc2N)nc2ccc(F)cc21 | 8.91% | 0.92% | 4.58% | 12.1% | 13.4% | 4.05% | 12.7% | 4.88% | 8.61% | 3%
Cc1ccc(C(=O)NC2CC2)cc1-c1ccc2[nH]ncc2c1 | – | -0.85% | -0.74% | -1.17% | 1.98% | -1.88% | -2.39% | -0.66% | -1.04% | -2%
Nc1nccc(-c2c(-c3ccc(F)cc3)nn3cc(C(F)(F)F)ccc23)n1 | 1.17% | 1.51% | 5.28% | -0.27% | 3.78% | 1.74% | 11.4% | -0.3% | 3.8% | 0.44%
